The test system of one experiment is T1, CTK.
T1 construct: gene MATK
As to conditions: concentration: 1 μM, replicates: in singlicate; n = 1.

In another experiment the test system is DAPK1. As to conditions: concentration: 1 μM, replicates: in singlicate; n = 1.
Another experiment has as its system DAPK2. As to conditions: concentration: 1 μM, replicates: in singlicate; n = 1.
For another experiment, the system named is DAPK3. The note with it: concentration: 1 μM, replicates: in singlicate; n = 1.
The subject of a further experiment is T2, DCAMKL1.
T2 construct: gene DCLK1
The note with it: concentration: 1 μM, replicates: in singlicate; n = 1.

A further experiment concerns T3, DCAMKL2.
T3 construct: gene DCLK2
The note with it: concentration: 1 μM, replicates: in singlicate; n = 1.

The next experiment relates to T4, DCAMKL3.
T4 construct: gene DCLK3
The note with it: concentration: 1 μM, replicates: in singlicate; n = 1.

A further experiment relates to DDR1. As to conditions: concentration: 1 μM, replicates: in singlicate; n = 1.
The next experiment relates to DDR2. The note with it: concentration: 1 μM, replicates: in singlicate; n = 1.
Another experiment concerns T5, DLK.
T5 construct: gene MAP3K12
As to conditions: concentration: 1 μM, replicates: in singlicate; n = 1.

Another experiment has as its system T6, DMPK2.
T6 construct: gene CDC42BPG
The note with it: concentration: 1 μM, replicates: in singlicate; n = 1.

The test system of the next experiment is DMPK. As to conditions: concentration: 1 μM, replicates: in singlicate; n = 1.
The next experiment has as its system T7, DRAK1.
T7 construct: gene STK17A
As to conditions: concentration: 1 μM, replicates: in singlicate; n = 1.

The next experiment relates to T8, DRAK2.
T8 construct: gene STK17B
As to conditions: concentration: 1 μM, replicates: in singlicate; n = 1.

Another experiment concerns DYRK1A. As to conditions: concentration: 1 μM, replicates: in singlicate; n = 1.
The next experiment deals with DYRK1B. The note with it: n = 1.
A further experiment has as its system DYRK2. The note with it: concentration: 1 μM, replicates: in singlicate; n = 1.
Another experiment has as its system EGFR. The note with it: concentration: 1 μM, replicates: in singlicate; n = 1.
Another experiment deals with EIF2AK1. As to conditions: concentration: 1 μM, replicates: in singlicate; n = 1.
In a further experiment the test system is EPHA1. The note with it: concentration: 1 μM, replicates: in singlicate; n = 1.
Setting [1] is: concentration: 1 μM, replicates: in singlicate.

The record followed here is article PMC5540273 (PLoS ONE, 2017).

Each structure is given as a SMILES string. Where two headings read alike, the source gives them in different places.
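Also: KINOMEscan kinase panel screen.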

As to `CC(=O)c1c(C)c2cnc(Nc3ccn(C)n3)nc2n(C2CCCC2)c1=O`, the “%Inh” value is 0% in the experiment on CTK; 0% in the experiment with DAPK1; 0% in the experiment on DAPK2; 3% with DAPK3; 0% in the experiment with DCAMKL1; 100% in the experiment on DCAMKL2. Further, the “%Inh” value was 0% in the experiment with DCAMKL3; 0% in the experiment with DDR1; 0% in the experiment with DDR2; 64% in the experiment on DLK; 1% with DMPK2; 0% with DMPK. The “%Inh” value with DRAK1 amounted to 0%; with DRAK2 it was 0%; in the experiment on DYRK1A, 13%; in the experiment on DYRK1B (setting [1]), 0%; in the experiment with DYRK2 it was 0%; with EGFR, 5%. The “%Inh” value is reported as 0% in the experiment on EIF2AK1 and 4% in the experiment on EPHA1.
On to `COc1cccc(NC(=O)Nc2ccc(C)c(-c3ccc(C(=O)Nc4ccncc4)cc3)c2)c1` [GSK1398474], for which the “%Inh” value with CTK is on record as 0%; with DAPK1, 28%; in the experiment with DAPK2, 8%; in the experiment with DAPK3, 0%; in the experiment on DCAMKL1 it was 1%; in the experiment on DCAMKL2 it was 7%. In addition, the “%Inh” value is 0% in the experiment with DCAMKL3; 94.2% in the experiment with DDR1; 36% in the experiment with DDR2; 6% in the experiment on DLK; 5% with DMPK2; 0% in the experiment on DMPK. In addition, the “%Inh” value is 0% with DRAK1; 9% with DRAK2; 9% with DYRK1A; 43% in the experiment with DYRK1B (setting [1]); 22% with DYRK2; 17% in the experiment on EGFR. In addition, the entries for the “%Inh” value in the experiment on EIF2AK1 and in the experiment on EPHA1 were 7% and 20%, respectively.
With `COc1ccc(-c2coc3ccc(-c4nnc(C)o4)cc23)cc1`, the “%Inh” value amounted to 0% with CTK; 0% in the experiment with DAPK1; 1% in the experiment with DAPK2; 0% in the experiment with DAPK3; 15% with DCAMKL1; 0% in the experiment with DCAMKL2. Further, the “%Inh” value in the experiment with DCAMKL3 worked out at 13%; in the experiment on DDR1, 0%; in the experiment on DDR2, 0%; in the experiment on DLK it was 0%; in the experiment with DMPK2 it was 0%; in the experiment with DMPK, 0%. The “%Inh” value in the experiment with DRAK1 came to 0%; with DRAK2, 0%; in the experiment with DYRK1A, 40%; with DYRK1B (setting [1]), 0%; in the experiment on DYRK2 it was 0%; in the experiment with EGFR it was 0%. For the same compound, the “%Inh” value in the experiment with EIF2AK1 and with EPHA1 was 0% in each case.
For `CS(=O)(=O)Cc1ccc(Nc2nccc(-c3c(-c4cccc(NC(=O)C5CCCCC5)c4)nn4ncccc34)n2)cc1` [GSK350559], the “%Inh” value in the experiment on CTK stood at 38%; with DAPK1, 0%; in the experiment on DAPK2, 9%; in the experiment on DAPK3 it was 0%; in the experiment with DCAMKL1, 0%; in the experiment with DCAMKL2, 15%. The “%Inh” value is given as 0% with DCAMKL3; 96.6% in the experiment on DDR1; 54% with DDR2; 41% in the experiment on DLK; 35% in the experiment on DMPK2; 0% with DMPK. Besides, the “%Inh” value stood at 0% with DRAK1; 0% in the experiment on DRAK2; 26% in the experiment on DYRK1A; 0% with DYRK1B (1 µM); 5% with DYRK2; 68% in the experiment on EGFR. Besides, the “%Inh” value is 22% with EIF2AK1 and 6% in the experiment with EPHA1.
Consider `O=C(Nc1n[nH]c2nc(-c3cccs3)c(Br)cc12)C1CCCC1` [SB-743341], for which the “%Inh” value was 49% with CTK; 0% with DAPK1; 3% in the experiment on DAPK2; 3% in the experiment on DAPK3; 0% in the experiment with DCAMKL1; 7% in the experiment with DCAMKL2. In addition, the “%Inh” value is listed as 22% in the experiment on DCAMKL3; 27% in the experiment with DDR1; 0% with DDR2; 0% with DLK; 9% in the experiment on DMPK2; 5% with DMPK. For the same compound, the “%Inh” value came out at 9% with DRAK1; 7% with DRAK2; 24% with DYRK1A; 0% with DYRK1B (setting [1]); 36% with DYRK2; 1% in the experiment with EGFR. Moreover, the “%Inh” value with EIF2AK1 was determined as 31%; in the experiment with EPHA1 it was 10%.
Take `Cc1c(Cn2c(C)c(C)n3c(=O)cc(N4CCOCC4)nc23)cccc1C(F)(F)F` [GSK2328680]: the “%Inh” value in the experiment with CTK stood at 0%; in the experiment on DAPK1, 0%; in the experiment with DAPK2, 0%; in the experiment with DAPK3 it was 3%; in the experiment with DCAMKL1 it was 0%; with DCAMKL2 it was 21%. For the same compound, the “%Inh” value with DCAMKL3 worked out at 5%; in the experiment with DDR1, 0%; in the experiment on DDR2, 11%; in the experiment with DLK, 14%; in the experiment on DMPK2, 0%; in the experiment with DMPK it was 0%. Further, the “%Inh” value came to 7% in the experiment with DRAK1; 0% in the experiment on DRAK2; 4% in the experiment on DYRK1A; 2% in the experiment on DYRK1B (setting [1]); 6% with DYRK2; 11% in the experiment with EGFR. Also, the entries for the “%Inh” value with EIF2AK1 and with EPHA1 were 0% and 20%, respectively.
Turning to `COC(=O)C(Cc1ccccc1)NC(=O)NC1CCN(c2ccnc(Nc3ccc(F)cc3)n2)C1` (centres unmarked) [GSK1379714], the “%Inh” value in the experiment with CTK came to 0%; in the experiment with DAPK1 it was 25%; with DAPK2, 12%; in the experiment on DAPK3 it was 28%; with DCAMKL1, 7%; in the experiment on DCAMKL2, 0%. Also, the “%Inh” value is 8% with DCAMKL3; 75% with DDR1; 47% in the experiment with DDR2; 48% in the experiment with DLK; 0% in the experiment on DMPK2; 0% in the experiment with DMPK. The “%Inh” value with DRAK1 is 0%; in the experiment with DRAK2 it was 0%; in the experiment on DYRK1A, 10%; in the experiment with DYRK1B (setting [1]), 10%; with DYRK2 it was 0%; in the experiment with EGFR it was 31%. Further, the “%Inh” value in the experiment with EIF2AK1 worked out at 0%; in the experiment with EPHA1 it was 7%.
Turning to `CNc1nc(-c2ccc3c(N)n[nH]c3c2)cc(N2C[C@@H](C(=O)Nc3ccccc3)CC[C@H]2C)n1` [GSK2298859], the “%Inh” value in the experiment on CTK is 0%; in the experiment on DAPK1, 11%; in the experiment with DAPK2 it was 30%; with DAPK3 it was 43%; in the experiment on DCAMKL1, 53%; in the experiment on DCAMKL2 it was 11%. The “%Inh” value in the experiment on DCAMKL3 turned out to be 76%; with DDR1 it was 6%; in the experiment on DDR2, 8%; with DLK it was 11%; in the experiment with DMPK2, 13%; in the experiment on DMPK, 0%. In addition, the “%Inh” value in the experiment with DRAK1 amounted to 97.6%; with DRAK2, 80%; in the experiment with DYRK1A it was 15%; in the experiment on DYRK1B (setting [1]) it was 0%; in the experiment on DYRK2 it was 10%; with EGFR, 31%. In addition, the “%Inh” value in the experiment with EIF2AK1 was found to be 0%; in the experiment on EPHA1, 14%.
As for `O=c1cc(N2CCOCC2)nc2n(Cc3cccc(Cl)c3Cl)c3ccccc3n12` [GSK2299009], the “%Inh” value turned out to be 0% in the experiment with CTK; 13% in the experiment with DAPK1; 0% in the experiment on DAPK2; 11% in the experiment with DAPK3; 12% with DCAMKL1; 7% in the experiment on DCAMKL2. Moreover, the “%Inh” value turned out to be 10% in the experiment with DCAMKL3; 22% with DDR1; 0% in the experiment with DDR2; 0% in the experiment on DLK; 24% in the experiment with DMPK2; 10% in the experiment with DMPK. Also, the “%Inh” value in the experiment with DRAK1 stood at 3%; with DRAK2 it was 0%; with DYRK1A, 28%; in the experiment on DYRK1B (setting [1]) it was 15%; in the experiment on DYRK2 it was 16%; with EGFR, 30%. Besides, the “%Inh” value was 24% in the experiment on EIF2AK1 and 14% with EPHA1.
In the case of `CCn1c(-c2c(N)noc2C)nc2cnccc21` [SB-737856], the “%Inh” value in the experiment with CTK worked out at 14%; in the experiment with DAPK1, 0%; with DAPK2 it was 0%; in the experiment on DAPK3, 0%; in the experiment with DCAMKL1, 5%; in the experiment with DCAMKL2, 30%. For the same compound, the “%Inh” value was 0% in the experiment with DCAMKL3; 0% in the experiment with DDR1; 0% in the experiment on DDR2; 41% with DLK; 99.8% in the experiment with DMPK2; 0% in the experiment with DMPK. Also, the “%Inh” value is recorded as 0% in the experiment with DRAK1; 0% in the experiment on DRAK2; 30% in the experiment with DYRK1A; 0% in the experiment with DYRK1B (setting [1]); 4% with DYRK2; 24% in the experiment with EGFR. The “%Inh” value with EIF2AK1 came out at 3%; with EPHA1, 0%.
